From ChEMBL document CHEMBL4513216, “Probing the Open Global Health Chemical Diversity Library for Multistage-Active Starting Points for Next-Generation Antimalarials” (ACS Infect Dis, 2020)
Out of some 65,000 compounds screened, about 2,100 (3.2%) showed an effect of 50% or more. The median lay at about -52%. What follows is part of a selection rich in strong results, with near analogues and random picks from the rest.

These compounds were tested on Plasmodium falciparum (assay: Screen against P. falciparum Asexual Blood Stage (ABS), at 5uM). Details: tested at 5 uM.
Format: functional, Dd2

Row | Compound | INHIBITION [%]
1 | Cc1nn(C)c2nc(N(CCN(C)C)C3CCCC3)sc12 | -9.31
2 | Cc1nn(C)c2nc(-c3ccccn3)nc(NCCC3CCCN3C)c12 (stereo not drawn) | -35.5
3 | O=C(NCc1cc(Br)cs1)Nc1cn[nH]c1 | -116
4 | COc1cccc(CN2CCCCC2c2n[nH]cc2-c2cc(C)no2)c1 (stereo not drawn) | 35.3
5 | O=C(Cc1ccccc1)N1CCC(c2nnc(-c3ccccn3)o2)CC1 | 2.71
6 | COc1ccc(CN2CCC3(CC2)CCN(c2ncccn2)CC3)cc1 | -85.1
7 | Cc1c(CN2CC[C@@H](N3CCC(O)CC3)[C@H](O)C2)[nH]c2ccc(F)cc12 | -21.9
8 | CC(C1CCN(Cc2ccc(N(C)C)nc2)CC1)N1CCOCC1 (stereo not drawn) | -5.43
9 | Cc1csc(N2CCN(C(=O)NCCNc3ncccn3)CC2)n1 | -162
10 | COc1cccc(N2CCN(CCC(=O)NC3CCCCC3)CC2)c1 | -28.7
11 | Cn1cnc2c(N3CCCC3)nc(C3CCN(CC4CC4)CC3)cc21 | 68.8
12 | CC(=O)N1CCCC(c2ccc(Br)cn2)C1 (stereo not drawn) | -147
13 | CNCC(=O)N1CCCC1c1cncc(Oc2ccc(F)cc2)n1 (stereo not drawn) | 69.8
14 | Cc1ccc(C(C)NC(=O)N2CCCN(CC(F)F)CC2)s1 (stereo not drawn) | -73.5
15 | COCCN1CCN(CC(C)(O)c2cccc(C(F)(F)F)c2)CC1 (stereo not drawn) | 20.5
16 | CN(C)CCNCC1(O)CCCN(Cc2cccc(F)c2F)C1=O (stereo not drawn) | -65.2
17 | Cc1cccc(N2CCOCC3(C2)CN(c2cncnc2)C(=O)CO3)n1 (stereo not drawn) | -66.1
18 | c1ncc2c(n1)CN(Cc1nc(-c3ccoc3)no1)CC2 | 58.7
19 | CN(Cc1cccnc1)c1nc(-c2ccccn2)nc2c1CCNCC2 | 55.3
20 | O=C(NCc1ccncc1)Nc1cc(C(F)(F)F)c[nH]c1=O | -57.7
21 | O=C(C1CCCC1)N1CCOC(c2nc(-c3ncccn3)no2)C1 (stereo not drawn) | -66.9
22 | CSC1=Nc2c(cnn2-c2ccc(C)cc2)C2=NCCCN12 | 53.5
23 | Cn1nc(C2CCCN(Cc3ccc(F)cc3F)C2)c2nccnc21 (stereo not drawn) | -79

Row | Compound | INHIBITION [%]
24 | Cc1nc(CCNC2CCN(Cc3ccccc3)C2)sc1C (stereo not drawn) | 53.5
25 | O=C(NCC1CCS(=O)(=O)C1)c1ccco1 (stereo not drawn) | -48
26 | CCn1cc(-c2cc(-c3cc(CN(C)C)cs3)nc(N)c2C#N)c(C)n1 | 60.3
27 | COc1cccc(C(=O)N2C[C@@H](c3ccccc3)[C@@H]3NCCCC[C@@H]32)c1 | 16.7
28 | CCCc1nc2c(c(C)c(C)n2Cc2ccncc2)c(N)c1CC | 60.3
29 | O=C(Cc1ccsc1)N1C[C@H]2CCC[C@@]2(COCc2ccccn2)C1 | -116
30 | CC(C)NC(=O)C1CN(C(=O)NCc2ccccc2)CC12CCOCC2 (stereo not drawn) | -153
31 | CN1CCCC1c1cccc(Cc2ccccc2F)n1 (stereo not drawn) | -1.19
32 | CN(Cc1ccccc1)CC(O)Cn1cnc2ccccc2c1=O (stereo not drawn) | -2.56
33 | Cc1nn(CCO)c(C)c1CNC1CCOc2ccccc21 (stereo not drawn) | -36
34 | Cn1ccnc1NC[C@@H]1CCC[C@@H]2CN(CC3CC3)C[C@@H]21 | -46.7
35 | COc1cc(N2CCC3(CC2)CN(CCO)c2ccccc23)ncn1 | 47.1
36 | N#Cc1ccc(N2CCC3(CC2)CC(OCc2cccnc2)CO3)cc1 (stereo not drawn) | -57.3
37 | Cc1cc(-n2cccn2)ccc1CN1CCC(O)(CN2CCCCC2)C1 (stereo not drawn) | 62.1
38 | COc1cccc(CN2C[C@H]3CCNCC[C@H]3S2(=O)=O)c1 | 17.1
39 | O=C(COC[C@]12COC[C@H]1CN(C1CCC1)C2)N1CCCC1 | -115
40 | COc1nc2ccn(CCc3scnc3C)c(=O)c2cc1C#N | -31.6
41 | Cc1nccn1CCCn1cncc1-c1ccc2c(c1)CCC(C)N2C (stereo not drawn) | 66.4
42 | COCc1nc2ncc3c(=O)n(-c4ccccc4OC)ccc3n2n1 | -152
43 | CC(C)c1nccc(CN2CCCC(O)(CN3CCCC3)C2)n1 (stereo not drawn) | -69.7
44 | Cc1ccc(CNCc2ccc(N3CCC(CO)CC3)nc2)c(C)c1 | -47.4
45 | CN(Cc1cccnc1)[C@@H]1CN(Cc2ccccn2)[C@@H]2CCCO[C@H]12 | 50.8
46 | Cn1ccnc1CN1CCC(c2ccnc(-c3cccc(O)c3)c2)C1 (stereo not drawn) | 30.7

Row | Compound | INHIBITION [%]
47 | Cc1nc(CN2CCN(CCCc3nc4ccccc4o3)CC2)no1 | -77.4
48 | N#Cc1c(Cl)nsc1NCCCN1C(=O)COc2ccccc21 | 58.1
49 | Cc1ccc(C(CNCc2ncc[nH]2)N2CCOCC2)s1 (stereo not drawn) | 34.5
50 | Cc1ccc(S(=O)(=O)N2CCC(S(C)(=O)=O)CC2)cc1C | -1.8
51 | Cc1nc[nH]c1CN1CCCC12CCN(c1nc3ccccc3s1)CC2 | 24.2
52 | Cc1ccc2c(n1)N(CCN(C)C)CCN(Cc1c(C)noc1C)C2 | 63.1
53 | Cc1nc(-n2nc(-c3cccs3)cc2N)[nH]c(=O)c1C | -26.1
54 | CN1CCN(Cc2ccccc2CNC(=O)c2cc(Cl)ccc2F)CC1 | 66.5
55 | O=S1(=O)CCC(NCCn2cncc2-c2ccc3c(c2)CCCO3)C1 (stereo not drawn) | -91.4
56 | Cc1c[nH]nc1C1CCCN1Cc1ccncc1 (stereo not drawn) | -8.01
57 | CC(O)(CN1CCN(CCO)CC1)c1cccc(C(F)(F)F)c1 (stereo not drawn) | 45.7
58 | c1ccc(NCc2cnc3n2CCN(C2CCOC2)CC3)nc1 (stereo not drawn) | -124
59 | CNCc1cc(C)n(-c2ccccc2OC)c1C | 30.8
60 | c1cncc(COc2ccccc2CNC2CCc3ncnn3C2)c1 (stereo not drawn) | -137
61 | Cc1csc2ncnc(N3CCC(Cn4cc(C(C)(C)O)nn4)CC3)c12 | -46.7
62 | Cc1nn(C)c2cn(C(C)C(=O)NCc3ccccn3)nc12 (stereo not drawn) | -17.6
63 | CN1C(Cn2cccn2)C[C@@H]2CN(C(=O)c3cccc(C#N)c3)CC[C@@H]21 (stereo partly drawn) | -95.8
64 | CN(C)CCN(Cc1ccc(Cl)cc1)C(=O)c1cnccn1 | 35.1
65 | Cc1ccc(S(=O)(=O)N2C[C@H](C3CC3)[C@@H](N)C2)cc1F | 14.8
66 | c1ccc(CN2CCc3c(COCC4CC4)cncc3C2)nc1 | 59.3
67 | Cc1nc(CN(C)C2CCN(Cc3ccc4ccccc4n3)C2)no1 (stereo not drawn) | -24.6
68 | COc1ncccc1CN1C[C@@H]2COC[C@]2(COc2cccnc2)C1 | -33.8
